Compounds with a hit are over-represented: about 8.1% of the library has one in this group of screens.
Epigenetic derep: derepresses silenced GFP reporter in murine cells; murine LDR cells, GFP reporter derepression, 30 h; hit rate 0.2% among 280,000; AID 1865; Potency, µM (series often up to 53.9 µM), inactives show top-dose GFP activation, actives largely listed as activators; note: % of control where 0% means no effect; nearly all actives have a fitted effect of over 60% in size
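Murine LDR cells carrying a silenced, genomically integrated CMV-driven GFP reporter were exposed to compound for 30 hours at 37 C. After PBS washes, GFP-positive cells (20–120 um objects) were counted by laser-scanning microplate cytometry.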
RORg inh: ROR gamma (mouse) transcription inhibition; P51450; Drosophila S2 Gal4-RORgamma UAS-luciferase reporter, 20 h; Potency, µM (titrated, usually from 53.6 µM), for inactives: top-dose activity change, negative = inhibition, hits mostly inhibitors; hit rate 5.4% among 310,000; AID 2551; note: % is set by controls: 0 for no effect and ±100 for the full control effect; nearly all actives have a fitted effect of over 60% in size
Target sequence (P51450 whole entry, looked up, the tested form may be a part): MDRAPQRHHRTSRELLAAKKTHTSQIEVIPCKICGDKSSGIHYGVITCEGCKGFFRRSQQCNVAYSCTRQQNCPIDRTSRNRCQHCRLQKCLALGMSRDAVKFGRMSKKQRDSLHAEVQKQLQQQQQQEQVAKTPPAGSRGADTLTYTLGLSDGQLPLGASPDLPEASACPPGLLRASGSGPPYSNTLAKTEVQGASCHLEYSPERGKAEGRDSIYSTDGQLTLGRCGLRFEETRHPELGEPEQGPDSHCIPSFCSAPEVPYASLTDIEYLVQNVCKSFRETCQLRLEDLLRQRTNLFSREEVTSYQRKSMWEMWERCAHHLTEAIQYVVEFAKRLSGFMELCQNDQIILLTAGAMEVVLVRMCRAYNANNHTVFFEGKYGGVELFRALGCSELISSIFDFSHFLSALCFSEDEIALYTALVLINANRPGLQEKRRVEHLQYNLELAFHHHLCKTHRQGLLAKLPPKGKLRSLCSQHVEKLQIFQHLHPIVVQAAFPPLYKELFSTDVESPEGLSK
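Luciferase reporter read in Schneider cells carrying Gal4-RORγ (mouse) and UAS-Photinus luciferase; cells given compound 1 h before 700 uM copper sulfate induction, then incubated 20 h at ambient temperature.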
PINK1 expr mod: changes PINK1 expression | PINK1 immunofluorescence, high-content cytometry, 24 h | Potency, µM (series often up to 76.6 µM), for the others: top-dose activation (PINK1 increase), usual class: activators | hit rate 0.2% among 410,000; active = well fitted activation curve with a large enough effect; inconclusive = small, poorly fitted or top-dose-only effect; cell line not stated here; note: % of control where 0% means no effect; nearly all actives have a fitted effect of over 65% in size
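A stable cell line was treated with compounds at 5 concentrations for 24 hours, with CCCP as control. PINK1 levels and mitochondrial localization were measured by immunofluorescence with mitochondrial, cell and nuclear markers after fixation, read by laser-scanning cytometry.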
ClpP mod: qHTS Assay for Activators of ClpP | ATP-dependent Clp protease proteolytic subunit (Bacillus subtilis (strain 168)), P80244 | purified B. subtilis ClpP, FRET peptide cleavage, 20 min | Potency, µM (doses to about 57.5 µM), inactives show top-dose activity change, negative = active | hit rate 1.9% among 340,000; active = well fitted falling curve with a large enough effect; inconclusive = small, poorly fitted or top-dose-only effect; inactive = no such curve, though single readings can be large or run the other way; note: the source files actives as falling curves though it sought activators and does not explain the sign; nearly all actives have a fitted effect of over 65% in size
Target sequence (P80244 whole entry, looked up): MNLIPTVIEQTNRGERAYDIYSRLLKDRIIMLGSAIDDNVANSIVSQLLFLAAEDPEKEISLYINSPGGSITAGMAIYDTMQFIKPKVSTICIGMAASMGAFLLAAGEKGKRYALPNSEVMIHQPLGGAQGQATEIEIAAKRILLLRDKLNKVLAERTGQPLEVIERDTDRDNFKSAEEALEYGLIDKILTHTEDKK
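ClpP 10 microg/mL final, pH 8 Tris/KCl buffer with BSA, glycerol, Tween-20; compound pinned in; FRET-FV substrate; RT 20 min; Ex320/Em430; ΔFRET vs ADEP 5.8 microM, DMSO, no enzyme.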
VP16 counter: inhibits Gal4-VP16 luciferase reporter, ROR gamma counter-screen; Drosophila S2 Gal4-VP16 UAS-luciferase, luminescence, 20 h; Potency, µM (highest dose often 53.6 µM), without a hit: at the highest dose activity, negative = inhibition, most hits filed as inhibitors; hit rate 3.5% among 310,000;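 note: Gal4-VP16 expression switched on by copper sulfate through the metallothionein promoter; % is set by controls: 0 for no effect and ±100 for the full control effect; nearly all actives have a fitted effect of over 50% in size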
Sfp PPTase inh: inhibitors of Bacillus subtilis Sfp phosphopantetheinyl transferase; Q9F4F7; Biochemical Sfp PPTase activity, qHTS; Potency, µM, for inactives: largest response in the series, negative = inhibition, usual class: inhibitors; hit rate 3.5% among 310,000; AID 1490;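 note: the enzyme is Sfp with the accession as filed and its product quenches rhodamine fluorescence; 0% = enzyme reaction without inhibitor and -100% = no enzyme wells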
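Compounds were incubated with enzyme (final 15 nM) for 15 min at room temperature before substrate addition started the reaction. Fluorescence at 525 nm excitation, 598 nm emission was recorded immediately and after 30 minutes.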
An asterisk follows results filed as active; ? = inconclusive; / = not tested or not shown; ! = not active in a repeat; [ ] = dose if it differs, or a comment. Unless noted, calls come from the whole dose curve; as a rule, active = well fitted curve in the direction sought with a large enough effect; inconclusive = small, poorly fitted or top-dose-only effect, or another doubt; inactive = no such curve, though single readings can be large; an effect the other way counts as inactive or inconclusive. Potency is the fitted concentration of half-maximal effect.

SMILES | Epigenetic derep | RORg inh | PINK1 expr mod | ClpP mod | VP16 counter | Sfp PPTase inh
C=C1C(=O)O[C@@H]2C[C@@H](C)[C@@H]3C=CC(=O)[C@@]3(C)[C@@H](O)[C@H]12 | 0.0% | 3.16µM* | -0.8% | 2.7% | 3.16µM* | 79.4µM*
O=C(c1ccc(Cl)cc1)N1CCC2(CC1)OCCO2 | / | -1.0% | 1.8% | -0.7% | 0.3% | 6.8%
C/C(O)=C1\C(=O)[C@@H]2[C@H]3c4c[nH]c5cccc(c45)C[C@H]3C(C)(C)N2C1=O | 1.9% | / | / | / | / | 56.2µM*
CC(=O)NNc1ccccc1 | / | -12.4% | / | / | -5.6% | /
COc1c(C)cc(C(=O)C2CCCN(Cc3cccc(C)n3)C2)cc1C (stereo unspecified) | 0.2% | 2.24µM* | 0.2% | 1.7% | 12.6µM* | 17.3%
N#CC(C#N)=NNc1ccc(-n2ccc(C(F)(F)F)n2)cc1 | 5.7% | 5.01µM* | ? | / | 3.55µM* | -3.7%
CC[C@H](C)[C@H](NC(=O)[C@H](CCCN=C(N)N)NC(=O)[C@H](CCCN=C(N)N)NC(=O)[C@H](CC(C)C)NC(=O)[C@H](Cc1ccccc1)NC(=O)CNC(=O)CNC(=O)[C@@H](N)Cc1ccc(O)cc1)C(=O)O | 0.0% | / | / | / | / | -14.8%
CCCCCn1c(=O)c(C(=O)Nc2ncccc2C)c(O)c2ccccc21 | / | 8.91µM* | -0.8% | / | 8.91µM* | 32.6%
C=Cn1ccnc1P(=S)(c1ccc(N(C)C)cc1)c1nccn1C=C | -1.9% | 10µM* | 7.9%[38.3 µM] | 0.5% | ? | -3.7%
COC(=O)Cn1cc(/C=C2\C(=O)NC(=O)N(c3ccc(OC)cc3)C2=O)c2ccccc21 | / | ? | 35.5µM* | / | 7.4% | -23.3%
CCOC(=O)c1cccc([P+](=O)O)c1 | 0.0% | -10.8% | 1.5% | -1.3% | 4.2% | 9.6%
Cc1cccc(OCCn2cccc2/C=C2/C(=O)NC(=O)N(Cc3ccco3)C2=O)c1 | 4.0% | 10.2% | 2.7% | / | ? | 56.2µM*
Cc1cccc(CN2CCCC(C(=O)c3cccc(OC(C)C)c3)C2)n1 (stereo unspecified) | 2.4% | 2.24µM* | 3.8% | -2.8% | 15.8µM* | 16.5%
COc1ccccc1N1C(=O)NC(=O)/C(=C/c2ccc3c4c(cccc24)CC3)C1=O | 0.9% | -23.2% | 6.1% | -21.1% | -17.0% | 11.2µM*
COc1ccc(C(=O)N2CCC3(CC2)OCCO3)cc1 | / | -1.9% | -0.8% | / | 0.8% | 5.4%
Cc1cc(C)cc(OCCOc2cccc(C=C3C(=O)NC(=O)NC3=O)c2)c1 | / | -44.6% | 1.0% | 1.1% | -22.4% | 50.1µM*
O=C(c1ccc2nc(-c3ccco3)c(-c3ccco3)nc2c1)N1CCC2(CC1)OCCO2 | -0.9% | -29.0% | -1.5% | -5.5% | -7.5% | 8.91µM*
O=C1NC(=O)N(c2ccccc2)C(=O)/C1=C\c1ccc2c3c(cccc13)CC2 | 1.1% | 1.7% | / | / | 5.7% | 39.8µM*
O=C1NC(=O)N(c2ccccc2)C(=O)/C1=C/c1coc2ccc(O)cc2c1=O | 1.1% | -9.8% | 18.5% | 3.2% | 2.4% | 50.1µM*
N#CC(C#N)=Cc1cc(O)c(O)c(O)c1 | -1.2% | ? | / | / | 6.5% | 50.1µM*
C[N+]1(C)[C@@H]2CC(OC(=O)[C@@H](CO)c3ccccc3)C[C@@H]1[C@H]1O[C@H]12 (stereo partly specified) | / | -0.6%[10 µM] | / | / | -10.0% | -2.1%
N#Cc1ccc(Cn2cc(C=O)c3ccccc32)cc1 | / | 15.7% | 3.0% | -2.0% | -3.7% | 7.4%
[O]=[Cr](=[O])([OH])[O][Cr](=[O])(=[O])[OH] | / | 2.9%[10 µM] | / | / | -3.6% | 4.2%
CCCN1CCCC(c2cccc(O)c2)C1 (stereo unspecified) | -1.2% | / | / | / | / | /
Nc1ncnc2c1ccn2[C@@H]1O[C@H](CO)[C@@H](O)[C@H]1O | / | 0.631µM* | -0.3% | -2.3% | 1.12µM* | 8.6%
SMILES | Epigenetic derep | RORg inh | PINK1 expr mod | ClpP mod | VP16 counter | Sfp PPTase inh
CCCOC(=O)c1cc2c(cn1)[nH]c1ccccc12 | 0.8% | / | / | / | / | ?
COC(=O)[C@@H]1C[C@H](OC(C)=O)C(=O)[C@H]2[C@@]1(C)CC[C@H]1C(=O)O[C@H](c3ccoc3)C[C@]21C | 0.6% | 24.0% | / | / | -19.6% | -1.8%
CC/C(=N\NC(=O)c1ccccc1)c1c(O)n(C2CCCCC2)c(=O)[nH]c1=O | / | 14.1µM* | 1.8% | 4.6% | ? | 0.5%
CCc1ccccc1NC(=O)C(CC)Oc1ccccc1-c1nnc(-c2ccccc2)o1 (stereo unspecified) | 0.0% | / | 6.0% | ? | / | /
NC(CCP(=O)(O)O)C(=O)O (stereo unspecified) | -0.1% | / | / | / | / | 50.1µM*
O=C1NC(=O)N(c2ccccc2)C(=O)/C1=C\c1ccccc1[N+](=O)[O-] | 0.1% | 2.8% | 4.8% | -6.9% | -5.0% | 22.4µM*
CCc1cccc(NC(=O)c2ccc(NC(=O)N3CCSc4ncccc43)cc2)c1 | -1.6% | / | 1.4% | ? | / | /
COCCN1C(=O)NC(=O)/C(=C\c2ccc(F)cc2)C1=O | 4.7% | 19.4% | 2.8% | 1.5% | -6.2% | ?
COc1cc(OC)c(OC)cc1/C=C1/C(=O)NC(=O)N(Cc2ccccc2)C1=O | -1.3% | 6.0% | 0.2% | / | -2.8% | -14.2%
Brc1cccc(-c2ccccc2)c1 | / | 1.3% | / | / | 1.0% | /
CCOC(=O)Cn1cc([N+](=O)[O-])nc1[N+](=O)[O-] | -0.3% | 10µM* | 0.2% | 0.6% | 12.6µM* | -4.9%
COc1cccc(C(=O)C2CCCN(Cc3cccc(C)n3)C2)c1 (stereo unspecified) | 1.1% | ? | 4.1% | -3.9% | 14.1µM* | ?
C[n+]1ccc(-c2ccccc2)c2ccccc21 | / | / | 0.1% | 4.9% | / | /
CCn1nc(-c2cccs2)nc2c(=O)n(C)c(=O)nc1-2 | ? | 0.794µM* | -1.5% | 0.4% | 1.26µM* | -5.0%
CCCc1nc2ccccc2c(=O)n1-c1cccc(OC)c1 | 0.0% | 3.9% | 1.0% | -1.1% | -6.2% | 6.0%
O=c1c(O)c(-c2ccc(O)c(O)c2)oc2c(O)c(O)cc(O)c12 | -1.3% | -14.0% | / | / | -16.1% | -83.7%
Oc1ccc(/C=N/NP(=S)(c2ccccc2)c2ccccc2)cc1O | -1.7% | -30.8% | 1.3%[38.3 µM] | 0.8% | -17.2% | -11.1%
O=C(NN=Cc1ccc(N(CCCl)CCCl)cc1Cl)c1cccnc1 | / | / | -0.5% | -6.6% | / | /
CCOC(=O)C(O)(c1ccc(NC(=S)NC(=O)c2ccc(Cl)cc2Cl)cc1)C(F)(F)F (stereo unspecified) | 0.0% | 6.31µM* | ? | -2.2% | 10µM* | -22.1%
O=C(O)c1cc(O)c(O)c(O)c1 | -1.3% | 10µM*! | / | / | ? | 8.91µM*!
C=CCN1CCc2cccc3c2[C@H]1Cc1ccc(O)c(O)c1-3 | / | ? | 0.4% | / | ? | 44.7µM*
N#C/C(=C\c1ccc(O)cc1)C(=O)O (tested in a mixture with another compound) | / | / | 2.0% | -6.9% | / | /

Screening data: PubChem, National Center for Advancing Translational Sciences (NCATS)
